Test results taken from the antibiotic and cytotoxicity screens of Wong et al. (2023).
In all, about 39,000 compounds went through this assay and about 500 (1.3%) were called active. This is one part of a sample in which actives are shown more often than they occur.

What follows are compounds tested on S. aureus RN4220 (assay: growth inhibition call (relative growth <= 0.2)). Details: 50 µM.

SMILES	growth inhibition call
COc1cccc(C(=O)Nc2ccc3c(c2)C(=O)N(C)[C@@H]2CC[C@H](CC(=O)NCC4CC4)O[C@@H]2CO3)c1	inactive
Cc1cn([C@@H]2C[C@H](O)[C@@H](CO)O2)c(=O)[nH]c1=O	inactive
CCc1oc2ccccc2c1C(=O)c1cc(Br)c(O)c(Br)c1	active
CCn1cc(C(=O)O)c(=O)c2cc(F)c(N3CCNCC3)nc21	inactive
COC(=O)c1c(C)c2c(c(C)c1O)OC(=O)c1c(C)c(Cl)c(O)c(Cl)c1O2	active
CCn1cc(C(=O)O)c(=O)c2ccc(C)nc21	inactive
CN1CC2(COC2)OCCS1(=O)=O	inactive
C[C@@H]1CN([C@H](C)CO)C(=O)c2cccc(NS(C)(=O)=O)c2O[C@H]1CN(C)Cc1ccc(C(=O)O)cc1	inactive
CC(C)NC(=O)N(C)C[C@H]1Oc2ccc(NC(=O)Cc3ccccc3)cc2C(=O)N([C@H](C)CO)C[C@@H]1C	inactive
COc1ccc(CCN2C(=O)[C@@]3(Cc4ccccc42)c2ccccc2C(=O)N(C2CCCCC2)[C@H]3c2ccc(CO)cc2)cc1	inactive
C/C=C/C1=C(C(=O)O)N2C(=O)[C@@H](NC(=O)[C@H](N)c3ccc(O)cc3)[C@H]2SC1	active
COC1CC(OC2C(C)=CCC3CC(CC4(CCC(C)C(C5CCCCC5)O4)O3)OC(=O)C3C=C(C)C(=NO)C4OCC(=CC=CC2C)C34O)OC(C)C1O (stereo unspecified)	inactive
C[C@H]1CN([C@@H](C)CO)C(=O)c2cccc(NC(=O)Nc3ccc(C(F)(F)F)cc3)c2O[C@@H]1CN(C)CC1CCCCC1	inactive
CN(C)CC#Cc1cncc(C(=O)NN)c1	inactive
C[N+](C)(C)CCCCNC(=O)[C@H]1C[C@H]2C(=O)N[C@@H](CCCC[N+](C)(C)C)C(=O)N2[C@H]1c1ccc(O)cc1	inactive
COCC(=O)N(C)C[C@@H]1Oc2cc(C#CCN(C)C)ccc2S(=O)(=O)N([C@H](C)CO)C[C@@H]1C	inactive
C=CCOC(=O)[C@H]1[C@@H]2C(=O)O[C@@H](c3ccccc3)[C@@H](c3ccccc3)N2[C@@H](c2ccc(OCCOC(=O)[C@H]3C[C@H]4C(=O)N[C@@H](CC(C)C)C(=O)N4[C@H]3c3cccc(OCCO)c3)cc2)[C@]12C(=O)Nc1ccc(I)cc12	inactive
O=C(C[C@@H]1CC[C@H]2[C@@H](COC[C@H](O)CN2C(=O)Nc2ccc(C(F)(F)F)cc2)O1)NCc1ccncn1	inactive

SMILES	growth inhibition call
C[C@H](CO)N1C[C@H](C)[C@@H](CN(C)C(=O)Nc2cccc(C(F)(F)F)c2)OCc2cnnn2CCCC1=O	inactive
COc1ccc2c3c([nH]c2c1)[C@@H](CO)N(C[C@]13CCN(CC1)CC1CCCC1)C(=O)Nc1cccc(c1)F	inactive
CCC1OC(=O)CC(O)C(C)C(OC2OC(C)C(O)C(N(C)C)C2O)C(CCN2CC(C)CC(C)C2)CC(C)C(=O)C=CC(C)=CC1COC1OC(C)C(O)C(OC)C1OC (stereo unspecified)	active
C[C@@H]1CN([C@H](C)CO)C(=O)c2cccc(NC(=O)Nc3ccc(C(F)(F)F)cc3)c2O[C@@H]1CN(C)C(=O)Nc1ccc2c(c1)OCO2	inactive
Cn1c(=O)sn(-c2ccccc2)c1=O	inactive
NCCCCCNC(=O)[C@@H]1C[C@@H]2C(=O)N[C@@H](CCCCN)C(=O)N2[C@@H]1c1cccc(OCCO)c1	inactive
CCC1OC(=O)C(C)C(OC2CC(C)(OC)C(O)C(C)O2)C(C)C(OC2OC(C)CC(N(C)C)C2O)C(C)(O)CC(C)CN(C)C(C)C(O)C1(C)O (stereo unspecified)	active
O=C(O)[C@@H]1CCCCN1	inactive
Cc1ccc(S(=O)(=O)N2CCN(CC(=O)N/N=C/c3ccccn3)CC2)cc1	inactive
C[C@@H]1CCCCO[C@@H](CN(C)CC2CC2)[C@H](C)CN([C@@H](C)CO)C(=O)c2cc(NC(=O)Nc3ccc(C(F)(F)F)cc3)ccc2O1	inactive
COc1ccc(S(=O)(=O)N(C)C[C@@H]2Oc3ccc(NC(=O)C4CC4)cc3CC(=O)N([C@@H](C)CO)C[C@H]2C)cc1	inactive
CC(C)NC(=O)Nc1ccc2c(c1)C(=O)N([C@H](C)CO)C[C@H](C)[C@@H](CN(C)C(=O)Nc1ccc(F)cc1)OCCCC[C@@H](C)O2	inactive
C[C@@H]1CN([C@@H](C)CO)C(=O)c2cc(NC(=O)NC3CCCCC3)ccc2O[C@H]1CN(C)Cc1ccc(C(=O)Nc2ccccc2N)cc1	inactive
Cc1noc(C)c1NC(=O)Nc1cccc2c1O[C@@H](CN(C)C(=O)Nc1ccc(C(F)(F)F)cc1)[C@@H](C)CN([C@H](C)CO)C2=O	inactive
COc1ccc2c3c([nH]c2c1)[C@H](CO)N(C[C@]13CN(Cc2cc(on2)-c2ccccc2)C1)C(=O)Nc1ccc(cc1)F	inactive
COc1cc2nc(N3CCCN(Cc4ccccc4)CC3)nc(Nc3ccc(F)c(Cl)c3)c2cc1OC	inactive
CO[C@@H](CN(C)C(=O)Nc1ccc(C(F)(F)F)cc1)[C@H](C)CN(Cc1ccccc1Cl)[C@H](C)CO	inactive
Cc1ccnc(NC(=O)Cn2cnc3c2c(=O)n(C)c(=O)n3C)c1	inactive
